# Where “and” joins values, the source holds several entries; their conditions need not be identical. Equal entries are not always repeated. Records with an inconclusive call do not appear. For some assays here: Measured potencies and affinities stand elsewhere. Calls of active or inactive are those of the source. Unless noted, no rule for the calls is given here.
# Tests used:
# [1] = qHTS profiling for inhibitors of Plasmodium falciparum (3D7) proliferation (AID 743322);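 also: infected erythrocytes exposed to compound for 72 h before lysis; 100% = DMSO vehicle wells and 0% = 0.29 µM artemisinin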; settings: P. falciparum 3D7 proliferation; at 28.7 µM (top of the series)
# Procedure, shortened: (§1)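 Erythrocytes infected with P. falciparum (0.3% parasitemia, 2.5% hematocrit) incubated with compounds 72 h at 37 C, 5% CO2. Lysis with saponin/Triton buffer containing SYBR Green I, overnight at room temperature in the dark; DNA fluorescence (485/535 nm) normalised to 0.29 uM artemisinin and DMSO.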
# [2] = qHTS profiling for inhibitors of Plasmodium falciparum (DD2) proliferation (AID 743323); settings: lower = more inhibition; at 28.7 µM (top of the series)
# Procedure, shortened: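 Parasite proliferation measured via DNA-dye fluorescence, as uninfected erythrocytes lack DNA. Cultures at 0.3% parasitemia and 2.5% hematocrit incubated 72 h with compound; signal scaled between vehicle and 0.29 uM artemisinin wells.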
# [3] = qHTS profiling for inhibitors of Plasmodium falciparum (HB3) proliferation (AID 743324; active = well fitted curve in the direction sought with a large enough effect; an effect the other way counts as inactive or inconclusive;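 also: 100% = DMSO vehicle wells and 0% = artemisinin-treated control wells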); settings: Plasmodium falciparum HB3 blood-stage proliferation; at 28.7 µM (top of the series)
# Procedure, shortened: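 P. falciparum HB3 grown in erythrocytes (0.3% parasitemia, 2.5% hematocrit final) with compound for 72 h at 37 C, 5% CO2. Parasite DNA detected by SYBR Green after saponin/triton lysis overnight; normalized to 0.29 uM artemisinin and DMSO.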
# [4] = qHTS profiling of the MIPE4 collection as inhibitors of Plasmodium falciparum (3D7) proliferation (AID 743344);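 also: scaled between DMSO vehicle wells and 0.29 µM artemisinin as full inhibition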; settings: P. falciparum 3D7 in erythrocytes, SYBR Green DNA fluorescence, 72 h; at 28.5 µM (top of the series) unless noted
# Procedure, shortened: as §1
# [5] = qHTS profiling of the MIPE4 collection as inhibitors of Plasmodium falciparum (DD2) proliferation (Rep 2) (AID 743346); settings: P. falciparum Dd2 in erythrocytes, SYBR Green DNA, 72 h; at 28.5 µM (top of the series) unless noted
# Procedure, shortened: as §1
# [6] = qHTS profiling of the MIPE4 collection as inhibitors of Plasmodium falciparum (HB3) proliferation (AID 743347);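 also: plate controls were DMSO vehicle wells for no effect and artemisinin wells for full effect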; settings: P. falciparum HB3 in erythrocytes, SYBR Green DNA, 72 h; at 28.5 µM (top of the series) unless noted
# Procedure, shortened: as §1
# [7] = Ebola virus entry assay, green fluorescence channel
# [8] = qHTS assay for cell viability of the p53RE-bla HCT-116 cell line (AID 743292; active = well fitted curve in the direction sought with a large enough effect; an effect the other way counts as inactive or inconclusive; also: nearly all actives have a fitted effect of over 55% in size; also: potency is read from the fitted curve at half-maximal effect)
# Procedure, shortened: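 After plating at 4,000 cells per well and a 5 h rest at 37 C, HCT-116 cells carrying p53RE-bla received test chemicals in DMSO. Sixteen hours later at 37 C, CellTiter-Glo was added and luminescence recorded following 30 min at room temperature.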
# [9] = qHTS profiling of the MIPE4 collection as inhibitors of Plasmodium falciparum (DD2) proliferation (AID 743345); settings: P. falciparum Dd2 in erythrocytes, SYBR Green DNA, 72 h; at 28.5 µM (top of the series) unless noted
# Procedure, shortened: as §1
# For efficacy in this document: 0% is about no effect.
SMILES,remaining parasite growth % (stronger effect = lower value) [1],"activity, percent of control [2]","remaining proliferation (% of control), lower = more inhibition [3]","parasite growth, % of DMSO control [4]","parasite growth, % of control (lower = inhibition) [5]","growth, % of control [6]",efficacy [7],Potency [8],"parasite growth remaining, % of DMSO control (lower = more inhibition) [9]"
Oc1cc(Cl)ccc1Oc1ccc(Cl)cc1Cl,0.738%,2.03%,1.17%,6.59%,20.6%,5.41%,-133% (inactive),,
C=C(C)[C@H]1Cc2c(ccc3c2O[C@@H]2COc4cc(OC)c(OC)cc4[C@@H]2C3=O)O1,82.1%,97.6%,,86.6%,35.5%,90.3%,120% (inactive),inactive,
CS(=O)c1ccc(-c2nc(-c3ccc(F)cc3)c(-c3ccncc3)[nH]2)cc1 (centres undefined),64.7%,56.4%,,,30.3% [at 57.5 µM],,,,
CNC(=O)c1ccc(N2C(=S)N(c3ccc(C#N)c(C(F)(F)F)c3)C(=O)C23CCC3)cc1F,74.2%,76.1%,43.8%,36.9%,45.4%,69.7%,,,
Nc1ccncc1,,,,,,,-10% (inactive),inactive,
Cc1sc2c(c1C)C(c1ccc(Cl)cc1)=N[C@@H](CC(=O)OC(C)(C)C)c1nnc(C)n1-2,4.84%,14.6%,-1.43%,16.3%,29.2%,12.7%,,,
Oc1ccc(Cl)cc1Cc1ccccc1,,,,,,,-105% (inactive),inactive,
CCOP(=S)(OCC)Oc1cc(C)nc(C(C)C)n1,,,,,,,13.4% (inactive),inactive,
Cc1cccc(C)c1NC(=O)CN1CCCC1=O,,,,101%,129%,89.5%,-15.1% (inactive),,
CC1=C2C[C@@H]3[C@@H](CC=C4C[C@@H](O)CC[C@@]43C)[C@@H]2CC[C@]12O[C@H]1C[C@H](C)CN[C@H]1[C@H]2C,66.1%,39%,5.81%,61.1%,33.5%,71.2%,,,
CN(C)CCc1ccc(O)cc1,,,,103%,111%,104%,-10.6% (inactive),,95.5%
NCC(O)c1ccc(O)cc1 (centres undefined),,,,,,,-25.6% (inactive),inactive,
Cc1cc(SCc2sc(-c3ccc(C(F)(F)F)c(F)c3)nc2C)ccc1OCC(=O)O,101%,90.7%,82.6%,66.7%,50.9%,87.4%,,50.1 µM (active),88.1%
C[C@]12CCC(=O)C(O)=C1CC[C@@H]1[C@@H]2CC[C@]2(C)C(=O)CC[C@@H]12,90.5%,71.8%,108%,,,,-14% (inactive),inactive,
COc1cc([C@@H]2c3cc4c(cc3[C@H](O)[C@H]3COC(=O)[C@H]23)OCO4)cc(OC)c1OC,68.4% and 104%,62.7% and 121%,5.53% and 99%,11%,,6.71%,25.2% (inactive),,
O=c1oc2ccccc2c(O)c1C(CC(O)c1ccc(-c2ccc(Br)cc2)cc1)c1ccccc1 (centres undefined),,,,,,,92.1% (inactive),31.6 µM (active),
c1ccc2c(c1)Nc1ccccc1S2,,,,,,,4% (inactive),inactive,
O=C(O)C(=O)c1cn(Cc2ccccc2)c2ccc(-c3ccc(OC(F)(F)F)cc3)cc12,110%,90.7%,30.7%,222%,77.4%,506%,,,
Cn1cc(C2=C(c3cn(C4CCN(Cc5ccccn5)CC4)c4ccccc34)C(=O)NC2=O)c2ccccc21,94.2%,70%,,11.5%,21.1%,6.8%,36.4% (inactive),,
Fc1ccc(C(OCCN2CCN(CCCc3ccccc3)CC2)c2ccc(F)cc2)cc1,,,,5.99%,10.9%,86.1%,-187% (inactive),,
Oc1cccc2cccnc12,,,,,,,-17.8% (inactive),inactive,
CNC(=O)N1N=C(c2ccc(N)cc2)c2cc3c(cc2CC1C)OCO3 (centres undefined),46.2%,92.1%,83.9%,269%,67.9%,248%,,,
O=c1c(O)c(-c2ccc(O)c(O)c2)oc2cc(O)cc(O)c12,,,,,,,-18.8% (inactive),,39%
COC1(CS(=O)c2ccccc2)CCN(CCc2c[nH]c3ccc(F)cc23)CC1 (centres undefined),23.6%,44.5%,10%,36.7%,66.8%,35.7%,,,55.9%
C[C@@H]1[C@@H](CC(C[C@H]2O[C@@H]3O[C@]4(C)CC[C@@H]5[C@H](C)CC[C@@H]([C@H]2C)[C@@]35OO4)C[S+](=O)([O-])c2ccc(COC(=O)N(C)C)cc2)O[C@@H]2O[C@]3(C)CC[C@H]4[C@H](C)CC[C@@H]1[C@@]24OO3 (some centres undefined),-0.6%,-0.0428%,0.323%,25.5%,23.2%,20.9%,,,6.65%
COC[C@H]1OC(=O)c2coc3c2[C@@]1(C)C1=C(C3=O)C2CCC(=O)[C@@]2(C)C[C@H]1OC(C)=O (some centres undefined),74.1%,57.9%,74%,,,,,,
C[C@@H]1[C@@H](C(=O)C[C@H]2O[C@@H]3O[C@]4(C)CC[C@@H]5[C@H](C)CC[C@@H]([C@H]2C)[C@@]35OO4)O[C@@H]2O[C@]3(C)CC[C@H]4[C@H](C)CC[C@@H]1[C@@]24OO3,-0.0732%,-0.0237%,0.763%,20.5%,8.22%,29.5%,,,
COC[C@@H](NC(C)=O)C(=O)NCc1ccccc1,,,,371%,165%,737%,-31.5% (inactive),,113%
COc1ccc2c(c1OC)CN1CCc3cc4c(cc3C1C2)OCO4 (centres undefined),,,,12.7%,10.1%,7.61%,-21% (inactive),,24.6%
